Compounds without any hit were thinned out: in the full panel of roughly 79,000, 15% have a hit. Unmarked numbers belong to inactive results. Active and inactive are the calls of the source. Rule as the data show it: active = growth inhibition above about 70%; inactive = the rest.

A short description of experiment [1]: NCI Yeast Anticancer Drug Screen. Data for the rad50 strain (AID 155).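 Also: 0% = growth of vehicle-only cultures of the same strain.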 The following applies: S. cerevisiae rad50 strain growth inhibition; at 50.0 µM; hits give high values. The method in brief: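 A DNA repair-deficient yeast mutant serves as the test organism; compound-induced growth inhibition is calculated against vehicle-treated cells.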
Experiment [2] is described as follows: NCI Yeast Anticancer Drug Screen. Data for the mec2-1 strain (AID 157). The following applies: S. cerevisiae mec2-1 strain, at 50.0 µM, hits give high values. The method in brief: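 Using mec2-1 yeast: add compound, measure growth, express inhibition versus vehicle-treated cultures.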
Experiment [3] in a line: NCI Yeast Anticancer Drug Screen. Data for the sgs1 mgt1 strain (AID 161).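 Also: 0% = growth of cultures given vehicle only.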 The following applies: S. cerevisiae sgs1 mgt1 strain, at 50.0 µM, hits give high values. The method in brief:
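Growth of a repair-deficient yeast mutant was monitored after compound treatment and expressed as inhibition relative to vehicle-treated cultures.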

A short description of experiment [4]: NCI Yeast Anticancer Drug Screen. Data for the cln2 rad14 strain (AID 165).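 Also: 0% = growth equal to vehicle treated cultures.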 As to conditions: S. cerevisiae cln2 rad14 strain, at 50.0 µM, hits give high values. The method in brief:
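Yeast strain cln2 rad14, bearing defects in cell cycle control and DNA repair, serves as the test system; values reflect growth inhibition compared with vehicle.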

Experiment [5] is described as follows: NCI Yeast Anticancer Drug Screen. Data for the bub3 strain (AID 167). As to conditions: S. cerevisiae bub3 mutant strain, at 50.0 µM, hits give high values. The essentials:
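Inhibition values come from growth of compound-treated mutant yeast normalised to vehicle-treated controls.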

Experiment [6] is described as follows: NCI Yeast Anticancer Drug Screen. Data for the mlh1 rad18 strain (AID 175). The following applies: S. cerevisiae mlh1 rad18 strain growth inhibition; at 50.0 µM; hits give high values. The essentials: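 Steps: expose repair-defective yeast to compound; measure growth; express inhibition against vehicle-treated controls.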

On to `CCOC(=O)c1ccc(N)cc1`, for which the growth inhibition in experiment [1] is 19.2%; in experiment [2], 20.1%; in experiment [3], -3.1%; in experiment [4], -9.55%; in experiment [5], -18.6%; in experiment [6], -1.8%.

Consider `O=C1CSC=NN1c1ccccc1`, for which the growth inhibition in experiment [1] is -12.8%; in experiment [2] it was -6.75%; in experiment [3], -14.9%; in experiment [4], -9.75%; in experiment [5], 5.75%; in experiment [6], 3.9%.

With `OC(c1ccccc1)c1c(-c2ccccc2)[nH]c(-c2ccccc2)c1C(O)c1ccccc1` (stereo unspecified), the growth inhibition in experiment [1] is 1%; in experiment [2], 14.8%; in experiment [3] it was -6.5%; in experiment [4], 22.2%; in experiment [5] it was -23.3%; in experiment [6], -6.9%.

Regarding `CN1[C@@H]2C[C@@H](OC(=O)[C@H](CO)c3ccccc3)C[C@H]1[C@@H]1O[C@@H]12`, the growth inhibition is -1.3% in experiment [1]; 2.4% in experiment [2]; -33.7% in experiment [3]; -20.4% in experiment [4]; -10.3% in experiment [5]; 5.6% in experiment [6].

Regarding `O=C(Cc1ccccc1)c1ccc(OCC(O)CN2CCN(c3ccccc3)CC2)cc1` (stereo unspecified), the growth inhibition in experiment [1] is 97.7% (active); in experiment [2], 98.1% (active); in experiment [3], 99.3% (active); in experiment [4], 93.4% (active); in experiment [5], 84.1% (active); in experiment [6] it was 96.3% (active).

As for `Cc1nc2cccc([N+](=O)[O-])c2s1`, the growth inhibition in experiment [1] is 15.2%; in experiment [2] it was 1.7%; in experiment [3], 28.4%; in experiment [4], 11.7%; in experiment [5], 17.4%; in experiment [6] it was 20.4%.

Take `CC(C)C1OC2(CCCC2)OCC1(C)C` (stereo unspecified): the growth inhibition was -10.2% in experiment [1]; -19.4% in experiment [2]; -10.4% in experiment [3]; -21.8% in experiment [4]; -4.7% in experiment [5]; -1.1% in experiment [6].

Consider `Cc1cc(=O)[nH]c(NN2C(Cl)C(=O)C2c2cccc([N+](=O)[O-])c2)n1` (stereo unspecified), for which the growth inhibition in experiment [1] is 18.1%; in experiment [2] it was -32.5%; in experiment [3], -0.3%; in experiment [4] it was -7.1%; in experiment [5] it was -7.45%; in experiment [6] it was -33.6%.

Consider `CC(C)(C)OC(=O)NN(CC(=O)OCc1ccccc1)N=O`, for which the growth inhibition in experiment [1] was 5.35%; in experiment [2], -2.15%; in experiment [3], 2.9%; in experiment [4] it was -42.5%; in experiment [5], 10.2%; in experiment [6], -7.6%.

Consider `Nc1ccc(CCCCc2nc(N)nc(N)c2-c2ccc(Cl)c(Cl)c2)cc1`, for which the growth inhibition is 36.5% in experiment [1]; 77% (active) in experiment [2]; 88.8% (active) in experiment [3]; 9.1% in experiment [4]; 14.9% in experiment [5]; 60.5% in experiment [6].

As for `C(=C/c1ccc(-c2ccccc2)cc1)/c1ccc(-c2ccccc2)cc1`, the growth inhibition in experiment [1] is -4.5%; in experiment [2], -13.4%; in experiment [3], 11.2%; in experiment [4], -23.3%; in experiment [5], 24.4%; in experiment [6], -2.45%.

With `CCOC(=O)NC(=S)Nc1ccn(C)c1`, the growth inhibition in experiment [1] is 10.4%; in experiment [2] it was 36.8%; in experiment [3], 4.6%; in experiment [4], 39.9%; in experiment [5], 1.65%; in experiment [6], 46.6%.

Take `CC(Nc1ccc(Br)cc1[N+](=O)[O-])C(=O)O` (stereo unspecified): the growth inhibition in experiment [1] is 22.1%; in experiment [2] it was 11.6%; in experiment [3], 58.2%; in experiment [4], 19.1%; in experiment [5], 30.8%; in experiment [6], 6.95%.

For `COc1cc2c(cc1OC)C(=O)/C(=C/c1ccc([N+](=O)[O-])cc1)CC2`, the growth inhibition in experiment [1] is -50.2%; in experiment [2], -56.5%; in experiment [3], -11.9%; in experiment [4], -38.2%; in experiment [5], -28%; in experiment [6], -33.9%.

In the case of `COC(=O)c1cccc(O)c1O`, the growth inhibition is 12.9% in experiment [1]; -0.3% in experiment [2]; -1.5% in experiment [3]; -41.4% in experiment [4]; 18% in experiment [5]; -0.65% in experiment [6].

For the molecule `O=C(Oc1ccccc1)C(Cc1ccccc1)NC(=O)C(F)(F)F` (stereo unspecified), the growth inhibition in experiment [1] is 4.6%; in experiment [2], 7.7%; in experiment [3], -4.8%; in experiment [4] it was 1.5%; in experiment [5], 5.85%; in experiment [6], -37.4%.

As to `NC(=O)N/N=C\CC(O)(C(F)(F)Cl)C(F)(F)Cl`, the growth inhibition in experiment [1] is -33.9%; in experiment [2] it was -29.2%; in experiment [3], -15.6%; in experiment [4], -1.5%; in experiment [5] it was 3.2%; in experiment [6], -3.1%.

Regarding `COC(=O)NC(Cc1ccccc1)NC(=O)OC(C)(C)C` (stereo unspecified), the growth inhibition was -30.6% in experiment [1]; -46% in experiment [2]; -20.5% in experiment [3]; -0.95% in experiment [4]; -4.25% in experiment [5]; -12.9% in experiment [6].

In the case of `O=c1ccocc1OC1OC(CO)C(O)C(O)C1O` (stereo unspecified), the growth inhibition in experiment [1] was -3.95%; in experiment [2], -26.4%; in experiment [3], -21.1%; in experiment [4], -1.35%; in experiment [5], -32.3%; in experiment [6], -23.1%.

Regarding `CCN(CC)c1ccc(/C=N\N(C)C)cc1`, the growth inhibition in experiment [1] is 0.2%; in experiment [2], -13.2%; in experiment [3] it was -4.8%; in experiment [4] it was -48.1%; in experiment [5], -1.65%; in experiment [6], -6.55%.

Consider `O=C1COC(=O)/C1=C/c1ccccc1`, for which the growth inhibition was -0.4% in experiment [1]; -7.85% in experiment [2]; -4.75% in experiment [3]; 2.3% in experiment [4]; -15.8% in experiment [5]; -1.05% in experiment [6].
